GPR151 ag: human GPR151 activation. Q8TDV0. PathHunter beta-arrestin GPR151 cells, luminescence. activation, % at 11.2 µM. hit rate 1% among 650,000; in the data active means activation above about 4.9%;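 further: 0% = median of compound wells and 100% = cells with positive control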
Target sequence (Q8TDV0 whole entry, looked up): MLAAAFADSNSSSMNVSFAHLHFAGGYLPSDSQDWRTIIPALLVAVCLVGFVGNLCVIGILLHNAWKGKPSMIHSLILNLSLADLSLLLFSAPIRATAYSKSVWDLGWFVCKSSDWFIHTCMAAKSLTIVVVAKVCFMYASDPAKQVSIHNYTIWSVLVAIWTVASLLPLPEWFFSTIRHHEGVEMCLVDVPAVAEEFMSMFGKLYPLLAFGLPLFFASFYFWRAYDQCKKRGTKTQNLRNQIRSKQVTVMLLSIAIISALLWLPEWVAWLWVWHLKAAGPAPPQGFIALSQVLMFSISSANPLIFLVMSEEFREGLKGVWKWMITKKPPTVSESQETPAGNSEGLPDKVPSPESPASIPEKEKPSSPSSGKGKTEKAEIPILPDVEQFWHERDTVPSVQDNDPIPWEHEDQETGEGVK
MITF primary: human MITF inhibition, primary screen. AlphaScreen MITF homodimerization, bead proximity signal. inhibition, % at 2.6 µM. hit rate 0.91% among 650,000. AID 1259374; in the data active means inhibition above about 50%;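 further: 0% = vehicle wells with protein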
FBW7 activator: human FBW7 E3 ligase activation, primary screen | normalized activity (activation), % at 26.1 µM | AlphaScreen FBW7–phospho-cyclin E peptide binding, activator screen | AID 1259310 | hit rate 0.13% among 650,000 | Q969H0; in the data active means normalized activity above about 1.9%;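 further: purified mutant Fbw7 with reduced substrate affinity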
TEAD-YAP block: TEAD-YAP interaction inhibition; HEK-TIYL cells, TEAD-Gal4/YAP UAS-luciferase luminescence; inhibition, % at 9.12 µM; hit rate 1.4% among 640,000; in the data active means inhibition above about 32%;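 further: 0% = median of test compound wells and 100% = reference inhibitor wells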
GPR151 confirm: human GPR151 activation, confirmation screen; AID 1508609; activation, % at 11.2 µM; GPR151 PathHunter beta-arrestin cells, luminescence, 90 min; % of EA-reagent control over plate median; 6,700 tested, under 10 active; shares compounds with GPR151 ag;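 active means mean percent activation across replicates above the confirmation screen cutoff of 4.91%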
GPR119 ag: GPR119 activation, counter-screen for GPR151 activators | hit rate 0.3% among 6,700 | GPR119 PathHunter beta-arrestin cells, luminescence, 90 min; 0 = compound-well median, 100 = enzyme-acceptor control | activation, % at 11.2 µM | shares compounds with GPR151 ag;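 active means mean percent activation in the counterscreen above 29.09%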;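 further: counterscreen on off-target GPR119 to flag nonselective hits from the GPR151 activator screen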
The depositor's hits bear a star. A selection: hits, their analogues and other compounds. The true share with any hit is near 3.4%.

Screening CCOC(=O)C1CCN(Cc2cccc(OC)c2O)CC1 returned GPR151 ag 0.0, MITF primary 19.5, FBW7 activator 0.1 and TEAD-YAP block -3.4.
Screening COc1ccc(C(=O)c2snc(NCc3ccccc3)c2N)cc1 returned GPR151 ag 0.7, MITF primary 4.8, FBW7 activator 0.0 and TEAD-YAP block -20.6.
For COc1cc(C(=O)Nc2cc(C)c(O)cc2C)cc(OC)c1OC the results were GPR151 ag 6.1*, MITF primary -6.0, FBW7 activator 0.0, TEAD-YAP block 4.7, GPR151 confirm 1.1 and GPR119 ag 4.2.
Screening COc1cc(/C=N/NC(=O)Cn2nnc(-c3ccccc3)n2)cc2sc(=O)oc12 returned GPR151 ag 8.0*, MITF primary 5.1, FBW7 activator 0.0, TEAD-YAP block 9.0, GPR151 confirm -0.1 and GPR119 ag 4.4.
Screening C=CCNC(=O)c1ccccc1NC(=O)CN(c1cccc([N+](=O)[O-])c1)S(C)(=O)=O returned GPR151 ag 12.9*, MITF primary 11.0, FBW7 activator 0.8, TEAD-YAP block 4.5, GPR151 confirm 0.6 and GPR119 ag -5.9.
For COc1cccc(N2CC(C(=O)NCCc3ccsc3)CC2=O)c1 (centres undefined) the results were GPR151 ag 5.5*, MITF primary 1.4, FBW7 activator -0.1, TEAD-YAP block 7.1, GPR151 confirm -1.1 and GPR119 ag -13.8.
For COC(=O)c1nsc(Cl)c1Cl the results were GPR151 ag 6.8*, MITF primary 10.1, FBW7 activator 0.1, TEAD-YAP block 8.0, GPR151 confirm -0.4 and GPR119 ag -8.0.
`CC(=O)N1CCN(C(c2ccc(F)cc2)c2sc3nc(-c4ccco4)nn3c2O)CC1` (centres undefined) gave GPR151 ag -1.0, MITF primary 16.5, FBW7 activator 0.0 and TEAD-YAP block -2.1.
For O=C(O)c1c(CNCc2cccs2)c2ccccc2n1Cc1cccc(Cl)c1 the results were GPR151 ag 0.1, MITF primary -4.7, FBW7 activator 0.0 and TEAD-YAP block -2.3.
O=C(Nc1cccc(C(F)(F)F)c1)Nc1nnc(N2CCCC2)s1 was read as GPR151 ag 5.9*, MITF primary -0.5, FBW7 activator -0.1, TEAD-YAP block -0.5, GPR151 confirm 0.3 and GPR119 ag -0.8.
For COc1c(Cl)cc(C(=O)Nc2cccc(C(=O)O)c2)cc1Cl the results were GPR151 ag 5.7*, MITF primary 6.2, FBW7 activator 0.1, TEAD-YAP block -26.0, GPR151 confirm 0.6 and GPR119 ag 16.6.
CCCS(=O)(=O)N1CCN=C1SCc1cccc([N+](=O)[O-])c1 was read as GPR151 ag 5.3*, MITF primary 7.7, FBW7 activator 0.0, TEAD-YAP block -14.0, GPR151 confirm -0.4 and GPR119 ag -2.1.
Screening Nc1ncc(Br)cc1S(=O)(=O)NC1CCCCCCC1 returned GPR151 ag 7.3*, MITF primary 6.2, FBW7 activator -0.1, TEAD-YAP block -2.4, GPR151 confirm -0.1 and GPR119 ag -7.6.
Screening CCOc1ccccc1C(=O)N/N=C/c1cccc(OC)c1O returned GPR151 ag -1.6, MITF primary 12.8, FBW7 activator 0.3 and TEAD-YAP block -2.2.
For COc1cc(Nc2ncnc3c2nc(Nc2cccc(N(C)C)c2)n3C(C)C)cc(OC)c1OC the results were GPR151 ag -1.2, MITF primary 16.4, FBW7 activator 0.3 and TEAD-YAP block 1.2.
CN(Cc1cccc(C(=O)NCCCCCCCNS(=O)(=O)c2cccc3c(N(C)C)cccc23)c1)C(=O)Nc1ccc(-c2cn[nH]c2)cc1 was read as GPR151 ag 2.2, MITF primary 22.9, FBW7 activator 1.1 and TEAD-YAP block 5.8.
`CCC(C)NC(=O)C1CCCN1S(=O)(=O)c1ccc2nc(-c3ccccc3)[nH]c2c1` (centres undefined) gave GPR151 ag -0.8, MITF primary 17.8, FBW7 activator 0.0 and TEAD-YAP block 1.6.
Cc1c(C(=O)N2CCN(Cc3ccccc3)CC2)sc2ncn(Cc3ccccc3Cl)c(=O)c12 was read as GPR151 ag -1.6, MITF primary -6.1, FBW7 activator -0.4 and TEAD-YAP block -3.9.
COc1ccc(-c2cc(-c3ccccc3)nc(SCc3cccc(OC)c3)c2C#N)cc1 was read as GPR151 ag 0.8, MITF primary 10.8, FBW7 activator 0.6 and TEAD-YAP block 5.0.
Screening CCOc1ccc(Br)cc1C(=O)N/N=C/c1ccc([N+](=O)[O-])cc1 returned GPR151 ag 7.3*, MITF primary 1.6, FBW7 activator -0.1, TEAD-YAP block 0.3, GPR151 confirm 0.6 and GPR119 ag -4.4.
For COc1ccc(C(=O)COC(=O)c2ccccc2N)cc1 the results were GPR151 ag -8.4, MITF primary -3.2, FBW7 activator -0.1 and TEAD-YAP block -33.1.
Screening O=C(Nc1cccc(Cl)c1)O/N=C\c1ccncc1 returned GPR151 ag 5.2*, MITF primary -0.7, FBW7 activator 0.0, TEAD-YAP block -10.5, GPR151 confirm -0.7 and GPR119 ag 2.0.
For Cn1cc(CN2CCN(Cc3nccn3C)CC2)c(-c2ccc3c(c2)OCCO3)n1 the results were GPR151 ag 4.3, MITF primary 2.3, FBW7 activator 0.0 and TEAD-YAP block 0.0.
For FC(F)(F)c1ccc(NCCN2CCOCC2)nc1 the results were GPR151 ag 8.2*, MITF primary -12.7, FBW7 activator -0.1, TEAD-YAP block 2.0, GPR151 confirm -0.2 and GPR119 ag 2.4.
`O=C(Oc1cccc(NC(=O)c2ccco2)c1)c1ccc(F)c(S(=O)(=O)N2CCOCC2)c1` gave GPR151 ag 0.2, MITF primary -14.2, FBW7 activator 0.1 and TEAD-YAP block 2.2.
For Cc1cccnc1NS(=O)(=O)c1ccc(CN2C(=O)c3cccnc3C2=O)cc1 the results were GPR151 ag 6.0*, MITF primary 9.6, FBW7 activator -0.1, TEAD-YAP block -2.5, GPR151 confirm -0.2 and GPR119 ag 2.0.
COc1ccc(N2CCN(C3CCCN(C(=O)CCN4CCCCO4)C3)CC2)cc1 (centres undefined) was read as GPR151 ag 5.3*, MITF primary 5.8, FBW7 activator 0.0, TEAD-YAP block -4.8, GPR151 confirm 1.0 and GPR119 ag 9.9.
Screening COC(=O)c1ccc(NC(=O)CSc2nnc(NC(C)=O)s2)cc1 returned GPR151 ag 6.4*, MITF primary -13.7, FBW7 activator 0.2, TEAD-YAP block 4.6, GPR151 confirm -0.1 and GPR119 ag 0.1.
`COc1cc(NC(=O)Cc2ccc(F)cc2)c(OC)cc1Cl` gave GPR151 ag 5.0*, MITF primary 2.2, FBW7 activator 0.8, TEAD-YAP block -4.8, GPR151 confirm 0.3 and GPR119 ag -4.9.
Screening COc1ccc(-c2noc(CNC(=O)C(Cl)(Cl)Cl)n2)cc1 returned GPR151 ag 8.0*, MITF primary -28.3, FBW7 activator 0.0, TEAD-YAP block -27.7, GPR151 confirm -0.6 and GPR119 ag -5.7.
